Screening results as filed in PubChem.
Compounds with a hit are over-represented: about 3.4% of the library has one in this group of screens.
GPR151 activ – human GPR151 activation; PathHunter beta-arrestin GPR151 cells, luminescence; activation, % at 11.2 µM; 650,000 compounds, 1% hits; AID 1508602; in the data active = activation above about 4.9%
MITF primary – inhibitors of human MITF. AlphaScreen MITF homodimerization, bead proximity signal. inhibition, % at 2.6 µM. 650,000 compounds, 0.91% hits. AID 1259374; in the data active = inhibition above about 50%
Target sequence (O75030 whole entry, looked up): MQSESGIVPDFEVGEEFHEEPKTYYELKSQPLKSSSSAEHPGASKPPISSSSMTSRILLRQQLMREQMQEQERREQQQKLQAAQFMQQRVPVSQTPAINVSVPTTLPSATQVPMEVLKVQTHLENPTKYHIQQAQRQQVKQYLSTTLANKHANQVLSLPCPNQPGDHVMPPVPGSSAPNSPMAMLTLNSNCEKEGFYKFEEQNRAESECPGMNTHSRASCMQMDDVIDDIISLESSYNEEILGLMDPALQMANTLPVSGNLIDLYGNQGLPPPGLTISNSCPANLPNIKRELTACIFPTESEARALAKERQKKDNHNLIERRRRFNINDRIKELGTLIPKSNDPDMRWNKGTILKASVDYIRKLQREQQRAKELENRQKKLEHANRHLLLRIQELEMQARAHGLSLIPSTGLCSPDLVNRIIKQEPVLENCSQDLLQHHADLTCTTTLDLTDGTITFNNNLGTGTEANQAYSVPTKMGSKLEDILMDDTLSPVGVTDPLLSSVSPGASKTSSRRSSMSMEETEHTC
FBW7 activator – human FBW7 E3 ligase activation, primary screen; Q969H0; AlphaScreen FBW7–phospho-cyclin E peptide binding, activator screen; normalized activity (activation), % at 26.1 µM; 650,000 compounds, 0.13% hits; AID 1259310; in the data active = normalized activity above about 1.9%;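 also: purified mutant Fbw7 with reduced substrate affinity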
TEAD-YAP inh – TEAD-YAP interaction inhibition | inhibition, % at 9.12 µM | HEK-TIYL cells, TEAD-Gal4/YAP UAS-luciferase luminescence | 640,000 compounds, 1.4% hits; in the data active = inhibition above about 32%
Of the large screens only hits and unclear results are named; the others gave an inactive call.

Cc1c(Cl)sn(-c2ccc(Cl)cc2)c1=O	TEAD-YAP inh 40.3
COC(=O)c1ccccc1NC(=O)C(C)N(c1cc(C)cc(C)c1)S(C)(=O)=O (centres undefined)	none
COc1ccc(-c2ccc(NS(=O)(=O)c3cc(C)cc(C)c3)cc2)nn1	FBW7 activator 1.9
COc1cccc(/C=N/NC(=O)c2cc(-c3ccc(C)o3)[nH]n2)c1O	none
COc1ccc(-c2c(C)oc3cc(OCC(=O)OC(C)C)ccc3c2=O)cc1OC	none
O=C(c1ccccc1)N1CCN(c2nc(-c3ccccc3)c3ccccc3n2)CC1	FBW7 activator 2.2
CCC(Sc1nc2n[nH]c(C)c2c(=N)n1-c1cccc(C)c1)C(=O)N(CC)CC (centres undefined)	TEAD-YAP inh 38.6
COc1ccc(C(=O)N/N=C(\N)c2cc3ccccc3oc2=O)cc1OC	none
CN(C)c1ccc2c(c1)OC(N)=C(C#N)C2c1ccc(C(F)(F)F)cc1 (centres undefined)	none
Cc1ccc2nc(-c3ccc(N)cc3)oc2c1	TEAD-YAP inh 66
CCC(C)NC(=O)CSc1nc2ccccc2c(=O)n1CCCN1CCCCC1CC (centres undefined)	none
COc1ccc(O)c(/C=N/NC(=O)c2ccc(NC(=O)c3ccccc3Cl)cc2)c1	TEAD-YAP inh 34
CCCOc1ccc(/C=C2/C(=O)ON=C2C)cc1OC	none
Oc1ccc(-c2cnc3ccc(NCc4ccc(F)cc4)nn23)cc1	TEAD-YAP inh 40
O=c1c(Cl)c(Cl)cnn1-c1ccccc1	TEAD-YAP inh 92.8
Cc1cc2c(cc1Br)NC(=O)C2=O	none
COc1ccc(OC)c(/C=C(\C#N)C(=O)Nc2ccc([N+](=O)[O-])cc2C(F)(F)F)c1	none
O=C(CCl)Nc1ccccc1N1CCCCCC1	none
COc1cccc2c1N[C@@H](c1ccc(C(=O)O)cc1)[C@H]1CC=C[C@@H]21	MITF primary 63.3
C#CCOc1ccc(/C=C2/SC(=S)N(CCC(=O)O)C2=O)cc1	TEAD-YAP inh 58
O=C1CCCN1CCCNc1nc(Nc2ccccc2)c2ncn(C3CCCCC3)c2n1	TEAD-YAP inh 64.3
CC(=O)Nc1ccc(Nc2nc(Nc3ccc(N4CCOCC4)cc3)nc3c2ncn3C(C)C)cc1	none
COc1ccc(-n2nc(C(=O)NCC(=O)N3CCCC3)c3ccccc3c2=O)cc1	none
N#C/C(=C\c1ccc(N2CCOCC2)cc1)c1[nH]nc(N)c1C#N	TEAD-YAP inh 38.8
O=C(CCc1ccccc1)Nc1nc2c(s1)CCCC2	none
C[C@@H]1C[C@@H]2O[C@H]2C=CC=CC(=O)Cc2c(Cl)c(O)cc(O)c2C(=O)O1	TEAD-YAP inh 52
CCc1c(C)nc2ncnn2c1N1CCC(C(=O)Nc2ccc(C)cc2)CC1	none
CCC(=O)NC(c1ccccc1OC)c1ccc2cccnc2c1O (centres undefined)	TEAD-YAP inh 44
c1ccc(-c2cnc3c(Nc4ccc5[nH]ccc5c4)nccn23)cc1	none
CC1(C)Cc2ccccc2-c2nc(NCCO)[nH]c(=O)c21	none
CCOC(=O)c1cnn(-c2nc3ccccc3s2)c1N	none
c1ccc(Nc2nc(NCc3nc4ccccc4[nH]3)c3ncn(-c4ccccc4)c3n2)cc1	TEAD-YAP inh 34
CCN(CC)C(=O)C1CCCN(c2nc(Nc3ccccc3)c3[nH]cnc3n2)C1 (centres undefined)	TEAD-YAP inh 48
O=[N+]([O-])c1ccccc1OCCOc1cccc2cccnc12	none
COc1ccc(N(C)S(=O)(=O)c2cc(Br)cc3c2N(C(C)=O)CC3)c(OC)c1	TEAD-YAP inh 56.1
CC1Cc2cc(-c3cc(CC(=O)NCc4cccnc4)no3)ccc2O1 (centres undefined)	TEAD-YAP inh 34
c1cnc(Nc2nc(NC3CC3)c3ncn(-c4ccsc4)c3n2)nc1	TEAD-YAP inh 50
COc1ccc2oc(=O)c(C(=O)Nc3cccc(Cl)c3)cc2c1	none
COc1cc(C(=O)Nc2ccc(N3CCCC3)c(Cl)c2)cc(OC)c1OC	TEAD-YAP inh 42
Cc1ccc(NC(=O)CC2c3ccccc3Oc3ccccc32)nc1	TEAD-YAP inh 52
O=C1CCC(=O)N1CCC1=CCCCC1	none
Nc1ccc2c(c1)OC1(CCCC1)O2	TEAD-YAP inh 94
CCOC(=O)C1CCN(C(=O)COC(=O)c2cc(O)c(O)c(O)c2)CC1	MITF primary 90
COc1ccc2nc(NC(=O)c3sc4nc(C)ccc4c3N)sc2c1	TEAD-YAP inh 39
COCCNc1nc(-c2ccccc2)nc2ccccc12	none
O=C1C=C(NCc2ccc(Cl)cc2)CC(c2ccco2)C1 (centres undefined)	none
Brc1cccc(Nc2nc3nonc3nc2NCc2ccco2)c1	TEAD-YAP inh 87
COc1ccc(C2(CC(=O)N3CCc4ccccc4C3)CC(=O)N(C)C2=O)cc1 (centres undefined)	none
COc1cc(C(=O)Nc2nc(-c3ccc(C)cc3C)cs2)cc(OC)c1OC	TEAD-YAP inh 32.3
Fc1ccc(CSc2nnnn2-c2ccc3c(c2)OCO3)c(Cl)c1	TEAD-YAP inh 51
Cc1cn2c3c(=O)n(CC(=O)OCc4ccccc4)c(=O)n(C)c3nc2n1C1CCCCC1	none
CCOC(=O)c1c(NC(=O)CSc2nc(C)nc3sc4c(c23)CCC4)sc(C(=O)OC)c1C	none
COc1ccc(-c2nc(N)c3ncn(-c4ccsc4)c3n2)cc1	TEAD-YAP inh 36
Cc1cc(N2CCN(c3ncccn3)CC2)nc2ccc(NC(=O)c3cc(=O)c4ccccc4o3)cc12	none
O=C1CC(N2CCN(c3ccc(F)cc3)CC2)C(=O)N1 (centres undefined)	none
CC(=O)c1cccc(NC(=O)COc2ccc(C)cc2Br)c1	none
N#CC(NC(=O)c1ccc(Cl)cc1)=C(Cl)Cl	TEAD-YAP inh 37
O=C(NC1CC1)c1ccc(-c2cnc3c(NC4CCC(O)CC4)nccn23)cc1 (centres undefined)	TEAD-YAP inh 51
Cn1c(COc2ccc(Cl)cc2)nnc1SCC(=O)NC(C)(C)C	none
CC(C)c1ccc(NC(=O)CSc2ccc(Sc3ccc(SCC(=O)Nc4ccc(C(C)C)cc4)cc3)cc2)cc1	none
O=C(c1ccc2cc[nH]c2c1)N1CCNCC1	none
CC(=O)Nc1cccc(NC(=O)CSc2nc3ccc(C)cc3[nH]2)c1	none
CCC(C)N(CC(=O)Nc1cccc(C)c1C)C(=O)CCl (centres undefined)	TEAD-YAP inh 69.4
O=c1[nH]c2ccccc2n1CCCN1CCCCC1	none
Cc1ccc2nc(-c3ccccc3)c(N)n2c1	TEAD-YAP inh 69
CC(=O)c1ccc(Nc2c(C)n(C)n(-c3ccccc3)c2=O)cc1	none
CCOc1ccc(C(=O)n2nc(N)c3cc4cc(OC)ccc4nc32)cc1OCC	TEAD-YAP inh 51.7
